Reference: ChEMBL document CHEMBL4513146, “CO-ADD screening of Karazin Kharkiv National University (Ukraine) compounds”
Potency and affinity values are given separately.

These compounds were tested on Staphylococcus aureus. Details: Concentration 32 ug.mL-1;; ASSAY_TEST Inhibition of Bacterial Growth; detection method Absorption (OD600); MEDIA CAMHB; plate type 384well; NBS; CORNING #3640; time 18 hr.

Row | SMILES | Inhibition [%]
1 | COc1ccc(C(=O)CSc2nnc3c(=O)n(-c4ccc(Br)cc4)ccn23)cc1 | 17.48
2 | Cc1ccc(-n2ccn3c(=O)n(Cc4cccc(Cl)c4)nc3c2=O)cc1C | 7.38
3 | COc1ccccc1NC(=O)Cn1nc2c(SCc3ccc(Cl)cc3)nccn2c1=O | 2.82
4 | O=C(Cn1nc2c(Oc3ccccc3)nccn2c1=O)Nc1ccccc1F | 6.14
5 | COc1ccccc1-n1ccn2c(SCc3ccc(C)cc3)nnc2c1=O | 4.53
6 | Cc1cc(C)cc(N(Cc2cc(F)cc(F)c2)S(=O)(=O)c2cccn3c(C)nnc23)c1 | 9.54
7 | COc1ccc(-c2cc3c4nnc(SCC(=O)Nc5cccc(Cl)c5C)n4ccn3n2)cc1 | -7.92
8 | COc1ccccc1NC(=O)Cn1nc2c3cc(-c4ccc(Cl)cc4)nn3ccn2c1=O | 5.68
9 | COc1cccc(-n2ccn3c(SCc4cc(C)ccc4C)nnc3c2=O)c1 | 11.56
10 | CC(C)c1nnc2c(=O)n(CC(=O)Nc3cc(Cl)ccc3Cl)c3ccccc3n12 | 3.75
11 | CCOc1ccc(-n2ccn3c(SCC(=O)NCc4ccccc4Cl)nnc3c2=O)cc1 | 3.68
12 | Cc1ccccc1NC(=O)Cn1nc2c3cc(-c4ccc(Cl)cc4)nn3ccn2c1=O | 14.21
13 | CCC(Sc1nnc2c(=O)n(-c3cccc(OC)c3)ccn12)C(=O)Nc1cc(OC)cc(OC)c1 (stereo not given) | 13.02
14 | CCC(C)NC(=O)Cn1nc2ccc(SCc3ccc(Cl)cc3)nn2c1=O (stereo not given) | 7.31
15 | COc1ccc(NC(=O)C(C)Sc2nnc3c(=O)n(-c4ccccc4)ccn23)cc1 (stereo not given) | 4.59
16 | O=C(Cn1nc2c3c4c(sc3ncn2c1=O)CCCC4)NCc1ccc(F)cc1 | 8.69
17 | COc1ccc(OC)c(NC(=O)Cn2nc3c4c5c(sc4ncn3c2=O)CCCC5)c1 | 3.15
18 | CCC(C)NC(=O)Cn1nc2n(CC(C)C)c(=O)c3ccc(C(=O)NC4CCCCC4)cc3n2c1=O (stereo not given) | 7.36
19 | Cn1c(=O)c2ccc(C(=O)NC3CCCCC3)cc2n2c(=O)n(CC#N)nc12 | 10.61
20 | O=C(Cn1nc2c3c4c(sc3ncn2c1=O)CCCC4)NCCc1ccc(Cl)cc1 | 7.1

Row | SMILES | Inhibition [%]
21 | CCc1ccc(N(Cc2ccccc2)S(=O)(=O)c2cccn3cnnc23)cc1 | 5.64
22 | COc1cccc(CN(c2cc(F)cc(F)c2)S(=O)(=O)c2ccc3nnc(C)n3c2)c1 | 7.94
23 | Cc1ccc(NC(=O)Cn2nc3cc(C)nc(Nc4ccc(F)c(C)c4)n3c2=O)cc1 | 11.03
24 | CCc1ccc(Cn2c(=O)c3sccc3n3c(=O)n(Cc4c(F)cccc4Cl)nc23)cc1 | 3.47
25 | Cc1cc2nn(CC(=O)NC3CCCCC3)c(=O)n2c(Nc2ccc(F)c(C)c2)n1 | 11.08
26 | Cc1ccc(Oc2nccn3c(=O)n(CC(=O)Nc4ccc(F)cc4F)nc23)cc1 | 19.59
27 | Cc1nnc2ccc(S(=O)(=O)N(Cc3ccccc3F)c3ccc(Cl)cc3)cn12 | -12.68
28 | Cc1nnc2ccc(S(=O)(=O)N(Cc3cccc(F)c3)c3cc(F)cc(F)c3)cn12 | 9.82
29 | CCCc1nnc2c(=O)n(CC(=O)Nc3ccc(Br)cc3F)c3ccccc3n12 | -16.77
30 | COc1ccc(CNC(=O)Cn2nc3c(N4CCN(c5ccccc5)CC4)nccn3c2=O)cc1 | 21.01
31 | CCN(CCCNC(=O)CCc1nnc2ccc(-c3ccccc3)nn12)c1ccccc1 | 5.66
32 | COc1ccc(NC(=O)Cn2nc3c(SCc4ccc(Cl)cc4)nccn3c2=O)cc1OC | 6.14
33 | COc1ccc(N(Cc2cc(F)cc(F)c2)S(=O)(=O)c2ccc3nnc(C)n3c2)cc1 | 12.66
34 | COc1ccc(CCn2c(=O)c3sccc3n3c(=O)n(Cc4c(F)cccc4Cl)nc23)cc1OC | -2.47
35 | CC(C)Cn1c(=O)c2sccc2n2c(=O)n(Cc3ccc(Br)cc3)nc12 | 2.7
36 | CN(C(=O)Cn1nc2n(Cc3ccco3)c(=O)c3sccc3n2c1=O)c1ccccc1 | 0.44
37 | COC(=O)c1ccc(NC(=O)CSc2nnc3c4cc(-c5ccc(OC)cc5)nn4ccn23)cc1 | 8.99
38 | Cc1nnc2c(=O)n(CC(=O)Nc3cccc(Br)c3)c3ccccc3n12 | 15.88
39 | O=C(Cn1nc2c(Sc3cccc(F)c3)nccn2c1=O)Nc1ccc(Br)cc1 | 3
40 | COc1ccc(-c2cc3c4nnc(CCC(=O)NCc5ccc(OC)c(OC)c5)n4ccn3n2)cc1 | 6.96

The compounds below were run on Escherichia coli. Details: Concentration 32 ug.mL-1;; ASSAY_TEST Inhibition of Bacterial Growth; detection method Absorption (OD600); MEDIA CAMHB; plate type 384well; NBS; CORNING #3640; time 18 hr.

Row | SMILES | Inhibition [%]
41 | COc1ccc(C(=O)CSc2nnc3c(=O)n(-c4ccc(Br)cc4)ccn23)cc1 | 2.13
42 | Cc1ccc(-n2ccn3c(=O)n(Cc4cccc(Cl)c4)nc3c2=O)cc1C | 0.11
43 | COc1ccccc1NC(=O)Cn1nc2c(SCc3ccc(Cl)cc3)nccn2c1=O | -8
44 | O=C(Cn1nc2c(Oc3ccccc3)nccn2c1=O)Nc1ccccc1F | -2.38
45 | COc1ccccc1-n1ccn2c(SCc3ccc(C)cc3)nnc2c1=O | -10.18
46 | Cc1cc(C)cc(N(Cc2cc(F)cc(F)c2)S(=O)(=O)c2cccn3c(C)nnc23)c1 | -1.86
47 | COc1ccc(-c2cc3c4nnc(SCC(=O)Nc5cccc(Cl)c5C)n4ccn3n2)cc1 | -11.64
48 | COc1ccccc1NC(=O)Cn1nc2c3cc(-c4ccc(Cl)cc4)nn3ccn2c1=O | -3.99
49 | COc1cccc(-n2ccn3c(SCc4cc(C)ccc4C)nnc3c2=O)c1 | -0.49
50 | CC(C)c1nnc2c(=O)n(CC(=O)Nc3cc(Cl)ccc3Cl)c3ccccc3n12 | 5.3
51 | CCOc1ccc(-n2ccn3c(SCC(=O)NCc4ccccc4Cl)nnc3c2=O)cc1 | -5.16
52 | Cc1ccccc1NC(=O)Cn1nc2c3cc(-c4ccc(Cl)cc4)nn3ccn2c1=O | 4.06
53 | CCC(Sc1nnc2c(=O)n(-c3cccc(OC)c3)ccn12)C(=O)Nc1cc(OC)cc(OC)c1 (stereo not given) | -6.26
54 | CCC(C)NC(=O)Cn1nc2ccc(SCc3ccc(Cl)cc3)nn2c1=O (stereo not given) | -1.43
55 | COc1ccc(NC(=O)C(C)Sc2nnc3c(=O)n(-c4ccccc4)ccn23)cc1 (stereo not given) | 4.26
56 | O=C(Cn1nc2c3c4c(sc3ncn2c1=O)CCCC4)NCc1ccc(F)cc1 | -4.83
57 | COc1ccc(OC)c(NC(=O)Cn2nc3c4c5c(sc4ncn3c2=O)CCCC5)c1 | -1.54
58 | CCC(C)NC(=O)Cn1nc2n(CC(C)C)c(=O)c3ccc(C(=O)NC4CCCCC4)cc3n2c1=O (stereo not given) | -3.14
59 | Cn1c(=O)c2ccc(C(=O)NC3CCCCC3)cc2n2c(=O)n(CC#N)nc12 | 1.2
60 | O=C(Cn1nc2c3c4c(sc3ncn2c1=O)CCCC4)NCCc1ccc(Cl)cc1 | 2.28

Row | SMILES | Inhibition [%]
61 | CCc1ccc(N(Cc2ccccc2)S(=O)(=O)c2cccn3cnnc23)cc1 | -1.12
62 | COc1cccc(CN(c2cc(F)cc(F)c2)S(=O)(=O)c2ccc3nnc(C)n3c2)c1 | -9.84
63 | Cc1ccc(NC(=O)Cn2nc3cc(C)nc(Nc4ccc(F)c(C)c4)n3c2=O)cc1 | 0.27
64 | CCc1ccc(Cn2c(=O)c3sccc3n3c(=O)n(Cc4c(F)cccc4Cl)nc23)cc1 | -8.75
65 | Cc1cc2nn(CC(=O)NC3CCCCC3)c(=O)n2c(Nc2ccc(F)c(C)c2)n1 | 0.19
66 | Cc1ccc(Oc2nccn3c(=O)n(CC(=O)Nc4ccc(F)cc4F)nc23)cc1 | -0.38
67 | Cc1nnc2ccc(S(=O)(=O)N(Cc3ccccc3F)c3ccc(Cl)cc3)cn12 | -19.04
68 | Cc1nnc2ccc(S(=O)(=O)N(Cc3cccc(F)c3)c3cc(F)cc(F)c3)cn12 | -6.06
69 | CCCc1nnc2c(=O)n(CC(=O)Nc3ccc(Br)cc3F)c3ccccc3n12 | -13.67
70 | COc1ccc(CNC(=O)Cn2nc3c(N4CCN(c5ccccc5)CC4)nccn3c2=O)cc1 | 2.9
71 | CCN(CCCNC(=O)CCc1nnc2ccc(-c3ccccc3)nn12)c1ccccc1 | 4.87
72 | COc1ccc(NC(=O)Cn2nc3c(SCc4ccc(Cl)cc4)nccn3c2=O)cc1OC | -6.36
73 | COc1ccc(N(Cc2cc(F)cc(F)c2)S(=O)(=O)c2ccc3nnc(C)n3c2)cc1 | -2.53
74 | COc1ccc(CCn2c(=O)c3sccc3n3c(=O)n(Cc4c(F)cccc4Cl)nc23)cc1OC | -5.54
75 | CC(C)Cn1c(=O)c2sccc2n2c(=O)n(Cc3ccc(Br)cc3)nc12 | -6.62
76 | CN(C(=O)Cn1nc2n(Cc3ccco3)c(=O)c3sccc3n2c1=O)c1ccccc1 | -5.3
77 | COC(=O)c1ccc(NC(=O)CSc2nnc3c4cc(-c5ccc(OC)cc5)nn4ccn23)cc1 | 0.03
78 | Cc1nnc2c(=O)n(CC(=O)Nc3cccc(Br)c3)c3ccccc3n12 | -0.63
79 | O=C(Cn1nc2c(Sc3cccc(F)c3)nccn2c1=O)Nc1ccc(Br)cc1 | -5.66
80 | COc1ccc(-c2cc3c4nnc(CCC(=O)NCc5ccc(OC)c(OC)c5)n4ccn3n2)cc1 | -5.17
